# Positions count from the first letter of the chain named.
# Columns and labels:
# Assay in all cases: PBM; 200 nM protein, PBS
# Settings in all cases: dsDNA, one strand shown
# NKX2-4 [1] = molecular target: T1, NKX2-4 (Homo sapiens, UniProt Q9H2Z4 175-261, T231S)
# T1 sequence: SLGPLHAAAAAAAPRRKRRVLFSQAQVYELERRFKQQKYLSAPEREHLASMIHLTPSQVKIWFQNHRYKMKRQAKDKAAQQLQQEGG
# NKX2-4 [2] = molecular target: T2, NKX2-4 (Homo sapiens, UniProt Q9H2Z4 175-261)
# T2 sequence: T1 sequence with S57T
# NKX2-4 [3] = molecular target: T3, NKX2-4 (Homo sapiens, UniProt Q9H2Z4 175-261, R246Q)
# T3 sequence: T1 sequence with S57T, R72Q
# HOXD13 [4] = molecular target: HOXD13 (Homo sapiens, UniProt P35453 263-343, T313R)
# HOXD13 [5] = molecular target: HOXD13 (Homo sapiens, UniProt P35453 263-343)
# HOXD13 [6] = molecular target: HOXD13 (Homo sapiens, UniProt P35453 263-343, T313A)
# PITX2 = PITX2 (Homo sapiens, UniProt Q99697 72-157)
# Sequence of HOXD13 (Homo sapiens, UniProt P35453 263-343, T313R) (P35453 263-343 T313R): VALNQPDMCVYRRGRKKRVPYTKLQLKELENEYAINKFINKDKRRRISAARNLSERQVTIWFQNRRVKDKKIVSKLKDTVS
# Sequence of HOXD13 (Homo sapiens, UniProt P35453 263-343, T313A) (P35453 263-343 T313A): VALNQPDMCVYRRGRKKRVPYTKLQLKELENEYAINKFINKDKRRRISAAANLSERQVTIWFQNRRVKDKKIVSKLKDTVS
# Sequence of HOXD13 (Homo sapiens, UniProt P35453 263-343) (P35453 263-343): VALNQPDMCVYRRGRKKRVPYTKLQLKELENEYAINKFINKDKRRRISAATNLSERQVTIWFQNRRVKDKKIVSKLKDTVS
sequence,measurement,setting,value
GAGCTGGC,binding signal,NKX2-4 [1],"9.66 upbm affinity estimate (log intensity, higher = more binding, comparable within an allelic series)"
same,binding signal,NKX2-4 [2],"9.73 upbm affinity estimate (log intensity, higher = more binding, comparable within an allelic series)"
same,binding signal,NKX2-4 [3],"9.66 upbm affinity estimate (log intensity, higher = more binding, comparable within an allelic series)"
ACGCTGCG,binding signal,NKX2-4 [1],"9.6 upbm affinity estimate (log intensity, higher = more binding, comparable within an allelic series)"
same,binding signal,NKX2-4 [2],"9.57 upbm affinity estimate (log intensity, higher = more binding, comparable within an allelic series)"
same,binding signal,NKX2-4 [3],"9.58 upbm affinity estimate (log intensity, higher = more binding, comparable within an allelic series)"
GCCCCCCA,binding signal,HOXD13 [4],"9.1 upbm affinity estimate (log intensity, higher = more binding, comparable within an allelic series)"
same,binding signal,HOXD13 [5],"9.22 upbm affinity estimate (log intensity, higher = more binding, comparable within an allelic series)"
same,binding signal,HOXD13 [6],"9.24 upbm affinity estimate (log intensity, higher = more binding, comparable within an allelic series)"
CGCGCGAG,binding signal,HOXD13 [4],"9.52 upbm affinity estimate (log intensity, higher = more binding, comparable within an allelic series)"
same,binding signal,HOXD13 [5],"9.48 upbm affinity estimate (log intensity, higher = more binding, comparable within an allelic series)"
same,binding signal,HOXD13 [6],"9.67 upbm affinity estimate (log intensity, higher = more binding, comparable within an allelic series)"
ACGGAAGG,binding signal,PITX2,"7.95 upbm affinity estimate (log intensity, higher = more binding, comparable within an allelic series)"
CTGCCAGC,binding signal,PITX2,"8.09 upbm affinity estimate (log intensity, higher = more binding, comparable within an allelic series)"
